According to PubChem BioAssay AID411 (National Center for Advancing Translational Sciences (NCATS), 2006):
Out of some 72,000 compounds screened, about 1,600 (2.2%) were called active. A call without a number means that no potency is given here. Only a selection was taken, and actives are over-represented in it overall. A number with no mark means an inactive call. Calls follow the shape of the dose curve; as a rule, active = well fitted inhibition curve with a large enough effect; inconclusive = small, poorly fitted or top-dose-only effect; inactive = flat fitted curve, though single readings scatter.

biological target: Luciferin 4-monooxygenase (Photinus pyralis) (UniProt P08659); assay: qHTS Assay for Inhibitors of Firefly Luciferase; details: purified firefly luciferase, luminescence, 8 min; series mostly up to 57.1 µM; also: nearly all actives have a fitted effect of over 40% in size
Protocol: To aid in the interpretation of high-throughput screening (HTS) results derived from luciferase-based assays, we used quantitative HTS, an approach that defines the concentration-response behavior of each library sample, to profile the ATP-dependent luciferase from Photinus pyralis against more than 72 000 samples. Luciferase (PKLight, Cambrex Corporation) was assayed for its ability to generate light using ATP and luciferin as substrates. The ATP concentration in the assay (10 uM) was within the linear range of enzyme activity for the assay conditions used. See following reference for further details: [1] Auld DS, Southall NT, Jadhav A, Johnson RL, Diller DJ, Simeonov A, Austin CP, Inglese J. Characterization of chemical libraries for luciferase inhibitory activity. J Med Chem. 2008 Apr 24;51(8):2372-86. Auld DS, Zhang YQ, Southall NT, Rai G, Landsman M, Maclure J, Langevin D, Thomas CJ, Austin CP, Inglese J. A Basis for Reduced Chemical Library Inhibition of Firefly Luciferase Obtained from Directed Evolution. J. Med. Chem., 2009, 52 (5), pp 1450#1458 [3] Auld DS, Thorne N, Nguyen DT, Inglese J. A specific mechanism for nonspecific activation in reporter-gene assays. ACS Chem Biol. 2008 Aug 15;3(8):463-70. Auld DS, Thorne N, Maguire WF, Inglese J. Mechanism of PTC124 activity in cell-based luciferase assays of nonsense codon suppression. Proc Natl Acad Sci U S A. 2009 Mar 3;106(9):3585-90. Inglese J, Auld DS, Jadhav A, Johnson RL, Simeonov A, Yasgar A, Zheng W, Austin CP. Quantitative high-throughput screening: a titration-based approach that efficiently identifies biological activities in large chemical libraries. Proc Natl Acad Sci U S A. 2006 Aug 1;103(31):11473-8.
Four uL of substrate mix (final concentration, 50 mM imidazole pH 7.2, 50 mM KCl, 7 mM MgCl2, 10 uM ATP, 0.01% Tween 20, 0.05% BSA) was dispensed into white 1536 well plates. Twenty-three nL of compound was delivered by a pin tool and 2 uL of luciferase detector mix (PKLight, Cambrex) was added. Following 8-minute incubation at ambient temperature, luminescence was measured by a ViewLux (Perkin Elmer) at 5 seconds exposure/plate.
Potency is read from the fitted curve at half-maximal effect.

Chain of Luciferin 4-monooxygenase (Photinus pyralis) (P08659 whole entry, looked up): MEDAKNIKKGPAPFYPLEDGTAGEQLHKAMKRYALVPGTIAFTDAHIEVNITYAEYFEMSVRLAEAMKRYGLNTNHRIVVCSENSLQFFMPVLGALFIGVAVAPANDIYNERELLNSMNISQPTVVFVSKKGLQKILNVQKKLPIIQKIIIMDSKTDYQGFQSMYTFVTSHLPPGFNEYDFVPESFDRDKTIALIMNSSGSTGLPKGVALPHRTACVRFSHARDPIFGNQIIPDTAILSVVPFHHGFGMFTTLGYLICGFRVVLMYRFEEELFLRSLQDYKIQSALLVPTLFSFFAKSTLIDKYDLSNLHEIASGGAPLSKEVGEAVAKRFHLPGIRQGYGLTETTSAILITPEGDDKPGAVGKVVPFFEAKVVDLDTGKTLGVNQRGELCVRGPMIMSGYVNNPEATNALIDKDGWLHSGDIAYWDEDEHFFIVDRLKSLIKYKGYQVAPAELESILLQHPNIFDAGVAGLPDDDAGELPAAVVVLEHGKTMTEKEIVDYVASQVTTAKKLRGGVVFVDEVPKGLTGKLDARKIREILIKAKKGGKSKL

| SMILES | Potency | activity change, negative = inhibition |
| --- | --- | --- |
| CCCCc1nc2c(=O)[nH]c3ccccc3c2o1 | inactive | – |
| C/C(=C\c1ccco1)C1Nc2cccc3cccc(c23)N1 | inactive | – |
| O=C(O)c1ccc(NC(=O)c2cccs2)cc1 | inactive | – |
| COc1ccc(NC(=O)c2ccc(OC)cc2)cc1 | 2 µM (active) | – |
| CC(=O)c1cccc(NC(=O)c2ccncc2)c1 | inactive | – |
| O=C(COc1ccc2oc3c(c2c1)CCCC3)Nc1ccccn1 | inactive | – |
| CSc1nnc2c(n1)OC(c1cn(C)c3ccccc13)N(C(C)=O)c1ccccc1-2 (stereo not drawn) | inactive | – |
| CCCOc1ccc(/C(O)=C2/C(=O)C(=O)N(CCN(C)C)C2c2ccc(OC)c(OC)c2)cc1 (stereo not drawn) | inactive | – |
| Cc1ccc(OCC(=O)Nc2ccc(-c3nc4ncccc4o3)cc2)cc1 | inactive | – |
| CCOC(=O)c1[nH]c2ccc(OC)cc2c1NC(=O)N1CCOCC1 | inactive | – |
| CCc1ccccc1NC1c2ccccc2C(=O)N1c1cccnc1 (stereo not drawn) | inactive | – |
| O=C1CCCC2=C1C(c1cccs1)n1nc(SCc3ccccc3)nc1N2 (stereo not drawn) | inactive | – |
| CCCN1C2=C(C(=O)CCC2)C(c2ccc(O)c(Br)c2)C2=C1CCCC2=O | inactive | – |
| CNC(=O)NCCN1CCCC1=O | inactive | – |
| O=C(C1CCN(S(=O)(=O)Cc2ccccc2)CC1)N1CCCc2ccccc21 | inactive | – |
| Cc1ccc(NC(=O)c2cc(-c3ccc(C)o3)nc3ccccc23)nc1 | 12.6 µM (active) | – |
| COc1ccc2nc(NC(=O)c3ccc(Br)s3)sc2c1 | 12.6 µM (active) | – |
| CCCn1c(=O)c2[nH]c(-c3ccc(OCC(=O)NCCN)cc3)nc2n(CCC)c1=O | inactive | – |
| CN1CCc2[nH]nc(-c3n[nH]c4c3CN(C)CC4)c2C1 | – | 2.79% [at 11.4 µM] |
| CCCn1c(=O)c2ccccc2n2c(SCC(=O)/C(C#N)=C(\C)N)nnc12 | inactive | – |
| COc1cccc(OCC(=O)Nc2ccccc2C(N)=O)c1 | 6.31 µM (active) | – |
| Cc1cc(N2CCCCC2)nc2ccc(Cc3ccc4nc(N5CCCCC5)cc(C)c4c3)cc12 | – | 0.114% [at 11.4 µM] |
| CCOP1(=O)C=C(C(C)(C)C)OC1c1ccc(F)cc1 (stereo not drawn) | inactive | – |
| CCOC(=O)CCc1c(C)c(C#N)c2[nH]c3ccccc3n2c1=O | inactive | – |
| O=C(NCc1ccco1)c1sc2cccc(F)c2c1Cl | inactive | – |
| CC(C)CCNC(=O)C(C)N(C(=O)Cn1nnc(-c2ccc(F)cc2)n1)C1CCCC1 (stereo not drawn) | inactive | – |
| O=C(Oc1ccccc1)c1ccc2nccnc2c1 | inactive | – |

| SMILES | Potency | activity change, negative = inhibition |
| --- | --- | --- |
| CC(=O)OCC(=O)[C@@]1(O)CC[C@@H]2[C@H]3CCC4=CC(=O)C=C[C@]4(C)[C@]3(F)[C@@H](O)C[C@@]21C | inactive | – |
| O=c1c(-c2ccc(F)c(F)c2)nc2cncnc2n1-c1ccccc1 | – | 1.37% [at 11.4 µM] |
| CCCOc1ccc(-c2nc(N)n[nH]2)cc1 | 15.8 µM (active) | – |
| O=C1CC2(CCCCC2)Oc2ccc(OCC(=O)N3CCOCC3)cc21 | inactive | – |
| Nc1nc(SCCOc2ccccc2)n[nH]1 | inactive | – |
| O=C1C(C=NCC2CCCO2)=C(O)c2ccccc21 (stereo not drawn) | 15.8 µM (active) | – |
| CCCC(=O)Nc1ccc2c(c1)nc1n2CCSC1 | inactive | – |
| CCOc1ccc(N(CC(=O)NCc2ccc(OC)cc2)S(=O)(=O)c2c(C)noc2C)cc1 | inactive | – |
| Cc1c(O)c(Br)c(C)c(O)c1Br (tested in a mixture with another compound) | – | -10.4% [at 11.4 µM] |
| Cc1ccc(-n2ncc3c(N4CCN(c5ccc(F)cc5)CC4)ncnc32)c(C)c1 | inactive | – |
| CC(C)c1ccc(-c2nn[nH]n2)cc1 | 15.8 µM (active) | – |
| COc1ccc(-n2ncc3c(N4CCCc5ccccc54)ncnc32)cc1 | 12.6 µM (active) | – |
| Cc1cc2nc(-c3ccc(NC(=O)c4cccnc4)cc3)oc2cc1C | 12.6 µM (active) | – |
| COc1ccc(-c2cc3n(n2)CCc2nc4ccccc4n2-3)cc1 | inactive | – |
| Cn1cccc1Cc1nnc(SCC(=O)NCc2ccc3c(c2)OCO3)n1CCc1ccccc1 | inactive | – |
| Cc1cc(=O)n2c3c(cccc13)CCC2 | inactive | – |
| c1ccc(CNc2ncncc2-c2cccnc2)cc1 | – | -1.06% [at 2.29 µM] |
| Cn1c(-c2ccc(C(=O)c3ccccc3)s2)nc2ccccc21 | 2.51 µM (active) | – |
| COc1ccc(OC)c([C@H](O)CNC(=O)CN)c1 | inactive | – |
| O=C(Cn1[nH]c(=O)c2ccccc2c1=O)Nc1cccc(-c2nnc3n2CCCCC3)c1 | inactive | – |
| O=C(Nc1ncccn1)c1cccs1 | inactive | – |
| Cn1c(NC(=O)c2ccc3c(c2)OCO3)cc(=O)n(C)c1=O | inactive | – |
| O=C(CCCOc1ccccc1)Nc1cccc(C(=O)O)c1 | inactive | – |
| COc1ccc(-c2cn3ccsc3n2)cc1 | 3.98 µM (active) | – |
| O=C(CCN1C(=O)c2ccncc2C1=O)Nc1ccc2c(c1)OCCO2 | inactive | – |
| Cc1cc(Cl)c(S(=O)(=O)NCC2CCCO2)cc1OCC(N)=O (stereo not drawn) | inactive | – |
